Assay outcomes (PubChem BioAssay)
Pf Dd2 inh = qHTS Primary assay for Inhibitors of Plasmodium falciparum Dd2 growth in vitro | P. falciparum Dd2 growth, SYBR Green, 72 h | Potency, µM (series often up to 28.9 µM), for the others: at the highest dose activity, negative = inhibition, hits mostly inhibitors | 120,000 tested, 4.3% active | AID 1347417, 2020; active = well fitted inhibition curve with a large enough effect;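 note: plate controls were DMSO vehicle for no effect and reference drug for full effect; nearly all actives have a fitted effect of over 65% in size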
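Readout: SYBR Green fluorescence, 485 nm excitation, 535 nm emission, after ~16 h lysis at 37C. Before that, Dd2-infected red cells (2.5% hematocrit) grew 72 h with compound, 29 uM top final concentration.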
Active calls of the source: *; [ ] = another dose, or the depositor's remark. Only a selection was taken, and hits are over-represented in it overall. Potency is the fitted concentration of half-maximal effect.

What do the screens show for `O=C(Cn1cc(C(=O)C2CC2)c2ccccc21)Nc1ccc(Br)cc1`?
Pf Dd2 inh: -11%

How did COc1ccc(NC(=O)c2cn(CC(C)C)c(=O)c3cc(OC)c(OC)cc23)cc1Cl do in these assays?
Pf Dd2 inh: 11µM*

What do the screens show for `CN1C(=O)C2(CCN(C(=O)CCc3ccccc3)C2)c2ccccc21` (stereo not drawn)?
Pf Dd2 inh: -16%

How did Cc1ccccc1CSc1nc2nc(C)c(Cc3ccccc3)c(C)n2n1 do in these assays?
Pf Dd2 inh: -14%

Results for COc1cc(Cl)c(C)cc1NC(=O)c1ccc(CN2C(=O)CCn3nc(C)cc32)cc1 ?
Pf Dd2 inh: -3%

What do the screens show for `Cc1ccccc1OCc1ccc(-c2nc(C#N)c(N3CCN(c4ccccc4)CC3)o2)o1`?
Pf Dd2 inh: 11µM*

How did CC(C)(C)c1ccc(C(=O)Nc2ccc(C(O)[C@H]3COCC(=O)N3)cc2)cc1 (stereo partly drawn) do in these assays?
Pf Dd2 inh: 10µM*

How did O=C(OCc1ccccc1)N1CCC(Oc2cnc3c(ccn3-c3cncnc3)c2)CC1 do in these assays?
Pf Dd2 inh: inactive

What do the screens show for `COCCNC(=O)C(C)(C)Oc1nn(Cc2cccc(Cl)c2)c2ccccc12`?
Pf Dd2 inh: -1%[44.1 µM]

What do the screens show for `COc1cccc(CC(=O)N2CCN(c3cc(-c4ccc(Cl)cc4)[nH]n3)CC2)c1`?
Pf Dd2 inh: -8%

Results for COc1ccc(-c2cc(C(C)=O)c(C)n2CCC(=O)NCc2ccccc2OC)cc1 ?
Pf Dd2 inh: -13%

What do the screens show for `O=C(c1ccc(Cl)cc1)n1nc(-c2ccccc2)nc1NCc1ccco1`?
Pf Dd2 inh: 1%

Results for COc1ccc(NC(=O)[C@@H]2C[C@@H](c3ccc(F)cc3)N([S+](=O)([O-])c3ccccc3)C2)cc1 ?
Pf Dd2 inh: 8.9µM*

What do the screens show for `O=C(Cc1c[nH]c2ncc(-c3ccccc3)cc12)NCCc1ccccc1`?
Pf Dd2 inh: inactive

Results for Cc1ccc(CN2CCSc3ccc(C(=O)Nc4ccc(Cl)cc4)cc32)cc1 ?
Pf Dd2 inh: 7.9µM*

Results for O=C(NCc1ccc2c(c1)OCO2)c1nc(-c2cccnc2)c2cnccn12 ?
Pf Dd2 inh: inactive

What do the screens show for `Cc1cccc(C)c1OCc1nc2c3c(-c4ccccc4)c(-c4ccccc4)oc3ncn2n1`?
Pf Dd2 inh: 23%

Results for Cc1ccc(Cl)cc1N1CCN(C(=O)C2CCN(S(=O)(=O)c3ccc4c(c3)oc(=O)n4C)CC2)CC1 ?
Pf Dd2 inh: inactive

How did COc1ccc(C(=O)N2CCC(Cc3nc(-c4ccc(F)cc4)no3)CC2)cc1F do in these assays?
Pf Dd2 inh: -20%

What do the screens show for `O=c1c2sc3ccccc3c2n(Cc2ccc(F)cc2)c(=O)n1Cc1ccco1`?
Pf Dd2 inh: 50%

Results for O=C(c1ccccc1F)N1CCCC2(C1)NC(=O)N(Cc1ccc(Cl)cc1)C2=O (stereo not drawn) ?
Pf Dd2 inh: 0%

Results for O=C1c2[nH]nc(-c3ccccc3O)c2C(c2ccc(Cl)cc2)N1CCc1ccccc1 (stereo not drawn) ?
Pf Dd2 inh: 8.9µM*

Results for O=C(c1ccc2c(c1)N(Cc1ccccc1)C(=O)c1ccccc1S2(=O)=O)N1CCc2ccccc21 ?
Pf Dd2 inh: 11µM*

Results for COc1ccc(OC)c(-c2cc(Cl)c3c(c2)CC(CNC(=O)C(C)(C)C)O3)c1 (stereo not drawn) ?
Pf Dd2 inh: -16%

What do the screens show for `COc1ccc(-c2cc(C(=O)NC3CCNCC3)c3c(C)nn(-c4ccccc4)c3n2)cc1`?
Pf Dd2 inh: 11µM*

How did Cc1ccccc1C(=O)N1CCc2nc(C(C)C)nc(-c3ccc(O)cc3)c2C1 do in these assays?
Pf Dd2 inh: -1%

Results for O=C1[C@@H]2C[C@@H](O)CN2C2(CN(CC3CC3)C2)C(=O)N1Cc1ccccc1 ?
Pf Dd2 inh: 6%[44.1 µM]

Results for COc1ccc(CCN(C)C(=O)CC(c2cccc(F)c2)c2cn(C)c3ccccc23)cc1OC (stereo not drawn) ?
Pf Dd2 inh: 2µM*

What do the screens show for `O=C(CCc1ccccc1)N1CCC(Cc2nc(-c3ccc(F)cc3)no2)CC1`?
Pf Dd2 inh: inactive

Results for COc1ccc(S(=O)(=O)NC[C@H]2COCc3nc4cc(C)ccc4n32)cc1 ?
Pf Dd2 inh: -7%[44.1 µM]

Results for CC1=C[C@@H](CNC2CCOCC2)[C@H](C(C)C)C[C@H]1Cc1nc2ccccc2[nH]1 ?
Pf Dd2 inh: -13%[44.1 µM]

How did COCCNC(=O)c1cc(-c2ccc(OC)cc2)nc2c1c(C1CCNC1)nn2C (stereo not drawn) do in these assays?
Pf Dd2 inh: -28%

How did CN1CCCCCCN(C(=O)NC2CCCCC2)[C@H]2CCC[C@H]2C1=O do in these assays?
Pf Dd2 inh: inactive

How did COc1ccc(CN2C[C@@H](CO)[C@H](c3nc(C)no3)C2)c(OC)c1 do in these assays?
Pf Dd2 inh: 6%

Results for CC(C)NC(=O)c1onc(-c2ccc(Cl)cc2)c1[C@H](C)O ?
Pf Dd2 inh: -6%[44.1 µM]

What do the screens show for `CCc1cccc(NC(=O)CN2C=NS(=O)(=O)c3ccccc32)c1`?
Pf Dd2 inh: -9%

How did Cc1nnc(N2CCC(C(=O)NC3CCC(C)CC3)CC2)c2nn(-c3ccc(Cl)cc3)c(C)c12 (stereo not drawn) do in these assays?
Pf Dd2 inh: 3%

Results for CCc1noc(-c2ccn3c(CNC(=O)CCc4ccc(OC)cc4)nnc3c2)n1 ?
Pf Dd2 inh: -20%

Results for Cc1cccc(C(=O)N2CCc3cc(CNC(=O)c4ccnn4C)ccc32)c1 ?
Pf Dd2 inh: inactive

Results for CO[C@H]1C(=O)N(C(C)C)[C@H]1C1CCN(C(=O)c2ccco2)CC1 ?
Pf Dd2 inh: 19%

Results for CCC1Oc2ccc(NC(=O)C3CCCC3)cc2CN(Cc2ccc(F)cc2Cl)C1=O (stereo not drawn) ?
Pf Dd2 inh: -24%

How did CCCCCCn1c(CNC(=O)c2ccccc2)nc2ccccc21 do in these assays?
Pf Dd2 inh: -20%

How did CN(C(=O)c1nn(C)c2c1CS(=O)(=O)c1ccccc1-2)c1cccc(Cl)c1 do in these assays?
Pf Dd2 inh: 20%

Results for CCOC(=O)c1ccc(Nc2nc3ccccc3n3c(C)nnc23)cc1 ?
Pf Dd2 inh: -24%

Results for O=C(c1ccc2c(c1)N(Cc1ccc(Cl)cc1)C(=O)c1ccccc1S2=O)N1CCOCC1 (stereo not drawn) ?
Pf Dd2 inh: 1%

What do the screens show for `CC(C)(C)OC(=O)N1CCC(c2c(C(=O)NCc3ccc4c(c3)OCO4)cnn2-c2ccc(F)cc2F)CC1`?
Pf Dd2 inh: 7.9µM*

What do the screens show for `O=C(COc1ccc(F)cc1)N1CCCC1c1nc(C2CCOCC2)no1` (stereo not drawn)?
Pf Dd2 inh: -8%

What do the screens show for `O=C(NCc1ccccc1)c1ccc2nc(CCc3ccccc3)oc2c1`?
Pf Dd2 inh: 3%

What do the screens show for `COc1ccc2[nH]cc(CCNC(=O)C3(Cc4ccccc4)CCCCC(=O)N3)c2c1` (stereo not drawn)?
Pf Dd2 inh: 2µM*

How did Cn1c(CN2CCOC[C@H]2c2ncc(-c3ccc(Cl)s3)[nH]2)nc2ccccc21 do in these assays?
Pf Dd2 inh: 11µM*

How did O=C(NCc1nnc2n1C(C(=O)NC1CC1)CC2)c1ccc(Cl)cc1Cl (stereo not drawn) do in these assays?
Pf Dd2 inh: -1%

What do the screens show for `COc1ccc(CN2CCCC(c3nn(-c4ccc(Cl)cc4)c(=O)[nH]3)C2)cc1` (stereo not drawn)?
Pf Dd2 inh: inactive

What do the screens show for `CCn1cc(CN2CCCC(CNC(=O)c3cc(OC)cc(OC)c3)C2)c(C)n1` (stereo not drawn)?
Pf Dd2 inh: -15%
